Measured values taken from the supplement of paper PMC6555819.

How the values were obtained:
Test in all cases: PBM binding z-score (relative to random genomic background probes); higher = stronger binding; sequences stand for … in GC…GCGATTGACAGCGTAGAATGAAGG
[1] = test system: RARb homodimer (NR concentration 270 nM)
Summary of the method: (§1)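 Probes were double-stranded and carried 34-nt variable regions with direct-repeat seeds, single-nucleotide variants, half-site ablations and random human genomic background sequences, printed on custom Agilent 4×180K protein-binding microarrays. Arrays were incubated 1 h with ligand-free nuclear receptor dimers in PBS pH 7.4, 2% milk, 0.02% Triton X-100, 1 mM DTT, 0.2 mg/mL BSA and 0.4 mg/ml salmon testes DNA. Antibodies against each partner (one per run) detected binding, and scanned fluorescence was regression-normalized. Binding z-scores use the random background probes as reference.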

[2] = test system: RARg:RXRa (NR concentration 270 nM, RXRa partner concentration 90 nM)
Summary of the method: as §1

[3] = test system: RARg homodimer (NR concentration 270 nM)
Summary of the method: as §1

[4] = test system: RXRa DBDmut IVT, anti-RXR (DBD mutation: RXRa K156A/R161A, NR concentration 90 nM)
Summary of the method: as §1

[5] = test system: RXRa homodimer (NR concentration 180 nM)
Summary of the method: as §1

[6] = test system: THRa:RXRa (NR concentration 90 nM, RXRa partner concentration 90 nM)
Summary of the method: as §1

[7] = test system: THRa homodimer (NR concentration 90 nM)
Summary of the method: as §1

[8] = test system: VDR homodimer (NR concentration 270 nM)
Summary of the method: as §1

| Sequence | PBM binding z-score [1] | PBM binding z-score [2] | PBM binding z-score [3] | PBM binding z-score [4] | PBM binding z-score [5] | PBM binding z-score [6] | PBM binding z-score [7] | PBM binding z-score [8] |
| --- | --- | --- | --- | --- | --- | --- | --- | --- |
| GCTTACGAGTCAAAGGTTATAGCATGAATAGAAT | 1.24 | 2.58 | 1.09 | 0.218 | 5 | 1.76 | -0.786 | -0.176 |
| CCTACTGGGCCAAAGGTCATTCATTCCAATGCTC | 4.47 | 5.99 | 4.7 | 1.65 | 6.93 | 3.3 | 1.06 | 3.3 |
| TTACCAAGGTGAAAGGTTGTTGATGCACGCCTTG | 0.999 | 1.65 | 0.911 | 0.0428 | 2.58 | 2.15 | 0.748 | 0.0809 |
| CAAACTAGGTCACGAAAGGTCAATGTCGAATGAC | 5.73 | 7.46 | 8.51 | 2.11 | 7.37 | 5.27 | 2.55 | 2.77 |
| AATACAGGGTCACAAGGCCAGAGTAGGTACGAAT | 3.8 | 6.03 | 5.53 | 3.06 | 6.78 | 3.86 | 1.78 | 2.64 |
| AATGCAGGGTCACTAGGCCAGAGTAGGTACGAAT | 3.32 | 5.29 | 4.82 | 2.75 | 5.37 | 3.27 | 0.736 | 2.33 |
| TTACCAAGGTGAGCTGAGATCGTTGATCCAACTC | -0.439 | -0.0165 | 0.151 | -1.09 | -0.0334 | 1.1 | -0.431 | -0.976 |
| TAGCCTAGGTCATTCAGGGGCCAGTTTAGAAAGC | 3.42 | 5.71 | 4.11 | 1.65 | 2.56 | 3.67 | 0.971 | 1.28 |
| ATCTCTACGTAAGACTCAGTTCAGTGAAGAACGC | 0.71 | 0.107 | 0.393 | 0.74 | 0.286 | 0.601 | 0.378 | 1.45 |
| CCTACTGGGCCAGGAAAGGTCATTGATTCAGTGA | 4.32 | 4.28 | 3.54 | -0.114 | 4.36 | 3.44 | 0.626 | 1.99 |
| CCTTACGGGTCACTGACAGGTTATGGCATTTGGA | 3.41 | 5.79 | 4.82 | 1.85 | 5.22 | 2.9 | 0.174 | 0.887 |
| ACTCAAAGTTCAGGACGAGGTAACGTAAAGCACG | 3.56 | 4.83 | 5.29 | 3.38 | 3.39 | 4.03 | 1.98 | 2.46 |
| GCAGACAGGTGAAACGCAAGTAACTCAGGGTGGC | -0.222 | 0.227 | 0.311 | -0.514 | 0.606 | 0.23 | -0.701 | -0.62 |
| TCTTGTAGATCAAGGGTTAAGAAAGCCGAAGCCT | 0.274 | 0.818 | 0.191 | 0.293 | 1.64 | 0.516 | -0.93 | -0.218 |
| AGAACGAGCGCACGCTGAGTTGATAGCAGAGTAG | -1.25 | -0.476 | -0.51 | -0.346 | -0.489 | -0.752 | -1.21 | -0.599 |
| ACTATTAGTTGAGAAGAGGGCAACCGATAGGTTG | 1.43 | 0.92 | 0.968 | 0.286 | 0.599 | 1.37 | -0.313 | 0.263 |
| TCCGACAGGTGAAGGTAACTCAGGTACGCAGTCG | 0.334 | 0.325 | 0.374 | 0.258 | 0.788 | 1.3 | -0.0593 | 0.0508 |
| TGTCAAAGTTCGAAGGTAACGTAAGTATCCACAC | 1.02 | 2.38 | 1.83 | 1.74 | 2.23 | 1.44 | 0.0268 | 0.722 |
| TCATATAGGTAAATGGTAGGTGAAAGTCCGATCT | 0.917 | 0.69 | 0.384 | 1.84 | 0.945 | 0.858 | 0.785 | 1.1 |
| TGAATGAGGTTAAAGATCTGGGAACGTGGCGTCG | 0.638 | 1.65 | 1.42 | 1.24 | 2.49 | 2.26 | 0.597 | 0.872 |
| CCTCGGAGGACAGTAGGTCAGAGCTGTCCGCTTT | 2.39 | 2.09 | 2.06 | 0.0907 | 0.614 | 1.43 | -0.152 | -0.282 |
| AGTCAAAGTTCACTAAGTAACGTAAGATTCAGCT | 3.31 | 4.63 | 5.16 | 4.1 | 3.9 | 1.55 | -0.0534 | 3.4 |
| TAGCCTAGGTCAGATCGGGCCAGAATACGCTATA | 1.78 | 2.58 | 2.95 | -0.569 | 1.29 | 4.06 | -0.133 | -0.288 |
| TCTTGTAGATCAAGCCGGTTAAGAAAGCCTGAGT | 0.000492 | -0.162 | -0.393 | 0.918 | 0.161 | -0.0654 | -0.203 | 0.0355 |
| GCTGCTAGGTCAGGTTGATCAGCTAACGGGTACG | 2.24 | 2.65 | 3.71 | 0.558 | 1.14 | 1.73 | 0.499 | 0.442 |
| ACTAGCAGGCCAAGGGTTACTCAAGATTAGTCCG | 0.787 | 0.885 | 0.852 | -0.129 | 1.08 | 0.78 | -0.538 | -0.236 |
| CATACTAGGTCAAGGTCAAAGTCGGTTTGTGCCA | 5.08 | 6.18 | 6.66 | 3.15 | 5.93 | 4.24 | 3.85 | 4.88 |
| GCAGACAGGTTAAACGCAGGTAACTCAGGGTGGC | 0.331 | 1.81 | 0.406 | -0.0571 | 1.54 | 2.06 | -0.519 | -0.623 |
| GCTTGTACATCAAGGTTAAGAAAGACTAAGCTAA | 0.275 | 0.435 | 0.375 | -0.122 | 0.599 | 0.997 | -0.187 | -0.281 |
